# Measured values taken from the supplement of paper PMC4466140.
# B1: unnamed (peptide)
# chain: PKRRAPPPVPKKPSS
# B2: unnamed (peptide)
# chain: QDKEGIPPDQQRLIF
# Biological target: AgAbp1
# Test: SPOT peptide array binding signal intensity (averaged, normalized) (arbitrary units (background-subtracted, floor 0; scale differs between SH3 domains)); higher = stronger binding of the SH3 domain to the peptide
# Outline: (§1)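 To measure binding, SH3 domains from four yeast species were fused to GST, expressed in E. coli BL21(DE3) and purified on glutathione Sepharose. Each domain was incubated at 10 μg/ml overnight at 4°C on cellulose membranes with synthetic 15-mer peptides whose cysteines were replaced by serines. Anti-GST antibody, an HRP anti-mouse secondary and luminol were used for detection, and images were quantified with Genespotter. Reported binding signal is normalized, background-subtracted spot intensity averaged over replicates, in arbitrary units that differ between domains.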
row,Binder,SPOT peptide array binding signal intensity
1,B1,5860
2,B2,≤ 0

# Biological target: AgBbc1
# Test: as above
# Outline: as §1
row,Binder,SPOT peptide array binding signal intensity
1,B1,1440
2,B2,≤ 0

# Biological target: AgBem1-D1
# Test: as above
# Outline: as §1
row,Binder,SPOT peptide array binding signal intensity
1,B1,221
2,B2,≤ 0

# Biological target: AgBzz1-D1
# Test: as above
# Outline: as §1
row,Binder,SPOT peptide array binding signal intensity
1,B1,2030
2,B2,≤ 0

# Biological target: AgBzz1-D2
# Test: as above
# Outline: as §1
row,Binder,SPOT peptide array binding signal intensity
1,B1,987
2,B2,≤ 0

# Biological target: AgCyk3
# Test: as above
# Outline: as §1
row,Binder,SPOT peptide array binding signal intensity
1,B1,1
2,B2,≤ 0

# Biological target: AgFus1
# Test: as above
# Outline: as §1
row,Binder,SPOT peptide array binding signal intensity
1,B1,21.5
2,B2,≤ 0

# Biological target: AgHof1
# Test: as above
# Outline: as §1
row,Binder,SPOT peptide array binding signal intensity
1,B1,530
2,B2,≤ 0

# Biological target: AgHse1
# Test: as above
# Outline: as §1
row,Binder,SPOT peptide array binding signal intensity
1,B1,122
2,B2,≤ 0

# Biological target: AgLsb1
# Test: as above
# Outline: as §1
row,Binder,SPOT peptide array binding signal intensity
1,B1,784
2,B2,≤ 0

# Biological target: AgLsb4
# Test: as above
# Outline: as §1
row,Binder,SPOT peptide array binding signal intensity
1,B1,158
2,B2,≤ 0

# Biological target: AgMyo5
# Test: as above
# Outline: as §1
row,Binder,SPOT peptide array binding signal intensity
1,B1,73.5
2,B2,0.75

# Biological target: AgNbp2
# Test: as above
# Outline: as §1
row,Binder,SPOT peptide array binding signal intensity
1,B1,5620
2,B2,≤ 0

# Biological target: AgRvs167
# Test: as above
# Outline: as §1
row,Binder,SPOT peptide array binding signal intensity
1,B1,100
2,B2,0.333

# Biological target: AgSho1
# Test: as above
# Outline: as §1
row,Binder,SPOT peptide array binding signal intensity
1,B1,479
2,B2,≤ 0

# Biological target: AgSla1-D1-D2
# Test: as above
# Outline: as §1
row,Binder,SPOT peptide array binding signal intensity
1,B1,96
2,B2,≤ 0

# Biological target: AgSla1-D3
# Test: as above
# Outline: as §1
row,Binder,SPOT peptide array binding signal intensity
1,B1,856
2,B2,≤ 0

# Biological target: CaAbp1-D1
# Test: as above
# Outline: as §1
row,Binder,SPOT peptide array binding signal intensity
1,B1,2910
2,B2,≤ 0

# Biological target: CaAbp1-D2
# Test: as above
# Outline: as §1
row,Binder,SPOT peptide array binding signal intensity
1,B1,5120
2,B2,≤ 0

# Biological target: CaBbc1
# Test: as above
# Outline: as §1
row,Binder,SPOT peptide array binding signal intensity
1,B1,1940
2,B2,≤ 0

# Biological target: CaBem1-D1
# Test: as above
# Outline: as §1
row,Binder,SPOT peptide array binding signal intensity
1,B1,110
2,B2,≤ 0

# Biological target: CaBzz1-D1
# Test: as above
# Outline: as §1
row,Binder,SPOT peptide array binding signal intensity
1,B1,6700
2,B2,≤ 0

# Biological target: CaBzz1-D2
# Test: as above
# Outline: as §1
row,Binder,SPOT peptide array binding signal intensity
1,B1,5750
2,B2,≤ 0

# Biological target: CaCyk3
# Test: as above
# Outline: as §1
row,Binder,SPOT peptide array binding signal intensity
1,B1,142
2,B2,≤ 0

# Biological target: CaFus1
# Test: as above
# Outline: as §1
row,Binder,SPOT peptide array binding signal intensity
1,B1,188
2,B2,≤ 0

# Biological target: CaHof1
# Test: as above
# Outline: as §1
row,Binder,SPOT peptide array binding signal intensity
1,B1,0.5
2,B2,≤ 0

# Biological target: CaHse1
# Test: as above
# Outline: as §1
row,Binder,SPOT peptide array binding signal intensity
1,B1,788
2,B2,≤ 0

# Biological target: CaLsb1
# Test: as above
# Outline: as §1
row,Binder,SPOT peptide array binding signal intensity
1,B1,0.5
2,B2,≤ 0

# Biological target: CaLsb4
# Test: as above
# Outline: as §1
row,Binder,SPOT peptide array binding signal intensity
1,B1,2470
2,B2,≤ 0

# Biological target: CaMyo5
# Test: as above
# Outline: as §1
row,Binder,SPOT peptide array binding signal intensity
1,B1,2
2,B2,10.8

# Biological target: CaNbp2
# Test: as above
# Outline: as §1
row,Binder,SPOT peptide array binding signal intensity
1,B2,≤ 0

# Biological target: CaRvs167
# Test: as above
# Outline: as §1
row,Binder,SPOT peptide array binding signal intensity
1,B2,≤ 0

# Biological target: CaRvs167-3
# Test: as above
# Outline: as §1
row,Binder,SPOT peptide array binding signal intensity
1,B2,3

# Biological target: CaSho1
# Test: as above
# Outline: as §1
row,Binder,SPOT peptide array binding signal intensity
1,B2,≤ 0

# Biological target: CaSla1-D1-D2
# Test: as above
# Outline: as §1
row,Binder,SPOT peptide array binding signal intensity
1,B2,≤ 0

# Biological target: CaSla1-D3
# Test: as above
# Outline: as §1
row,Binder,SPOT peptide array binding signal intensity
1,B2,≤ 0

# Biological target: ScAbp1
# Test: as above
# Outline: as §1
row,Binder,SPOT peptide array binding signal intensity
1,B2,8

# Biological target: ScBbc1
# Test: as above
# Outline: as §1
row,Binder,SPOT peptide array binding signal intensity
1,B2,≤ 0

# Biological target: ScBem1-D1
# Test: as above
# Outline: as §1
row,Binder,SPOT peptide array binding signal intensity
1,B2,≤ 0

# Biological target: ScBzz1-D1
# Test: as above
# Outline: as §1
row,Binder,SPOT peptide array binding signal intensity
1,B2,18

# Biological target: ScBzz1-D2
# Test: as above
# Outline: as §1
row,Binder,SPOT peptide array binding signal intensity
1,B2,26

# Biological target: ScCyk3
# Test: as above
# Outline: as §1
row,Binder,SPOT peptide array binding signal intensity
1,B2,≤ 0

# Biological target: ScFus1
# Test: as above
# Outline: as §1
row,Binder,SPOT peptide array binding signal intensity
1,B2,≤ 0

# Biological target: ScHof1
# Test: as above
# Outline: as §1
row,Binder,SPOT peptide array binding signal intensity
1,B2,≤ 0

# Biological target: ScHse1
# Test: as above
# Outline: as §1
row,Binder,SPOT peptide array binding signal intensity
1,B2,≤ 0

# Biological target: ScLsb1
# Test: as above
# Outline: as §1
row,Binder,SPOT peptide array binding signal intensity
1,B2,≤ 0

# Biological target: ScLsb2
# Test: as above
# Outline: as §1
row,Binder,SPOT peptide array binding signal intensity
1,B2,≤ 0

# Biological target: ScLsb3
# Test: as above
# Outline: as §1
row,Binder,SPOT peptide array binding signal intensity
1,B2,≤ 0

# Biological target: ScLsb4
# Test: as above
# Outline: as §1
row,Binder,SPOT peptide array binding signal intensity
1,B2,≤ 0

# Biological target: ScMyo3
# Test: as above
# Outline: as §1
row,Binder,SPOT peptide array binding signal intensity
1,B2,≤ 0

# Biological target: ScMyo5
# Test: as above
# Outline: as §1
row,Binder,SPOT peptide array binding signal intensity
1,B2,7

# Biological target: ScNbp2
# Test: as above
# Outline: as §1
row,Binder,SPOT peptide array binding signal intensity
1,B2,≤ 0

# Biological target: ScPex13
# Test: as above
# Outline: as §1
row,Binder,SPOT peptide array binding signal intensity
1,B2,≤ 0

# Biological target: ScRvs167
# Test: as above
# Outline: as §1
row,Binder,SPOT peptide array binding signal intensity
1,B2,1

# Biological target: ScSho1
# Test: as above
# Outline: as §1
row,Binder,SPOT peptide array binding signal intensity
1,B2,≤ 0

# Biological target: ScSla1-D1-D2
# Test: as above
# Outline: as §1
row,Binder,SPOT peptide array binding signal intensity
1,B2,≤ 0

# Biological target: ScSla1-D3
# Test: as above
# Outline: as §1
row,Binder,SPOT peptide array binding signal intensity
1,B2,≤ 0

# Biological target: SpAbp1-D1
# Test: as above
# Outline: as §1
row,Binder,SPOT peptide array binding signal intensity
1,B2,≤ 0

# Biological target: SpBbc1
# Test: as above
# Outline: as §1
row,Binder,SPOT peptide array binding signal intensity
1,B2,≤ 0

# Biological target: SpBzz1-D1
# Test: as above
# Outline: as §1
row,Binder,SPOT peptide array binding signal intensity
1,B2,≤ 0

# Biological target: SpBzz1-D2
# Test: as above
# Outline: as §1
row,Binder,SPOT peptide array binding signal intensity
1,B2,≤ 0

# Biological target: SpCyk3
# Test: as above
# Outline: as §1
row,Binder,SPOT peptide array binding signal intensity
1,B2,≤ 0

# Biological target: SpHof1
# Test: as above
# Outline: as §1
row,Binder,SPOT peptide array binding signal intensity
1,B2,≤ 0

# Biological target: SpHof1-2
# Test: as above
# Outline: as §1
row,Binder,SPOT peptide array binding signal intensity
1,B2,0.5

# Biological target: SpHof1-3
# Test: as above
# Outline: as §1
row,Binder,SPOT peptide array binding signal intensity
1,B2,20

# Biological target: SpHse1
# Test: as above
# Outline: as §1
row,Binder,SPOT peptide array binding signal intensity
1,B2,≤ 0

# Biological target: SpLsb1
# Test: as above
# Outline: as §1
row,Binder,SPOT peptide array binding signal intensity
1,B2,≤ 0

# Biological target: SpLsb4
# Test: as above
# Outline: as §1
row,Binder,SPOT peptide array binding signal intensity
1,B2,≤ 0

# Biological target: SpMyo1
# Test: as above
# Outline: as §1
row,Binder,SPOT peptide array binding signal intensity
1,B2,≤ 0

# Biological target: SpNbp2
# Test: as above
# Outline: as §1
row,Binder,SPOT peptide array binding signal intensity
1,B2,≤ 0

# Biological target: SpPex13
# Test: as above
# Outline: as §1
row,Binder,SPOT peptide array binding signal intensity
1,B2,≤ 0

# Biological target: SpRvs167
# Test: as above
# Outline: as §1
row,Binder,SPOT peptide array binding signal intensity
1,B2,≤ 0

# Biological target: SpSla1-D1-D2
# Test: as above
# Outline: as §1
row,Binder,SPOT peptide array binding signal intensity
1,B2,≤ 0

# Biological target: SpSla1-D3
# Test: as above
# Outline: as §1
row,Binder,SPOT peptide array binding signal intensity
1,B2,≤ 0
